# Bioassay records: PubChem, National Center for Advancing Translational Sciences (NCATS)
# Shown is part of a subset that was picked to be rich in hits.
# Pf Dd2 growth = inhibitors of Plasmodium falciparum Dd2 growth | P. falciparum Dd2 growth, SYBR Green, 72 h | AID 1347417 | actives 4.3% (n = 120,000) | Potency, µM (highest dose often 28.9 µM), most hits filed as inhibitors; active means well fitted inhibition curve with a large enough effect; further: nearly all actives have a fitted effect of over 65% in size
#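 Infected erythrocytes (Dd2, 0.3% parasitemia, 2.5% hematocrit final) are added to compound in RPMI-1640/Albumax II medium, grown 72 h at 37C in low oxygen, then lysed with saponin/Triton-X containing SYBR Green and read by fluorescence.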
# Hits are given with their value; i = inactive; [ ] = another dose, or the depositor's remark.
SMILES,Pf Dd2 growth
CC1CCN(c2nc3c(S(=O)(=O)c4ccccc4)nnn3c3ccc(Cl)cc23)CC1,1.1µM
Cc1ccc(OCC(=O)Nc2c(C(=O)c3ccccc3)oc3ccccc23)cc1C,i
COCCNc1ncccc1-c1noc([C@@H]2CCCN2C2CCC2)n1,i
Cc1cccn2c(CC(=O)N3Cc4[nH]cnc4CC3C(=O)O)cnc12 (stereo not given),i
CC(C)CCN1CC2(CCCN(C(=O)c3cc(C(F)(F)F)[nH]n3)C2)CCC1=O (stereo not given),i
Cc1noc(C)c1-c1cc2c(cc(-c3ccccc3)n2C)c(-c2cnn(C)c2)n1,i
CS(=O)(=O)N1CCC(C2CCNC2)CC1 (stereo not given),i
COc1cccc(CNC(=O)c2ccc3c(c2)c(C)c(C)n3Cc2ccccc2)c1,i
CC(C)N1CCC(OCCCNC(=O)CN2CCCc3nc(C4CC4)ncc3C2=O)CC1,i
O=C(NCc1nnc2c(-c3nc(C4CC4)no3)cccn12)c1c[nH]c2ccccc12,i
COc1ccc(CC(=O)N2C[C@@H](CO)[C@H](c3ccncc3)C2)cc1OC,i
CCN(CC)CCNC(=O)c1ccc2c(c1)sc1nc(-c3ccc(F)cc3)cn12,3.2µM
Cn1cc(Cl)cc1C(=O)N1CCCC(c2ccc(C(=O)O)cc2)C1 (stereo not given),i
O=C(NCc1ccc2c(c1)CCN2C(=O)c1ccccc1)c1ccc(Br)o1,i
Cc1ccc(CCNC(=O)c2cc(Nc3ccc(C)c(C)c3)nc3ccccc23)cc1,i
Cc1cc(=O)[nH]c(CCNC(=O)c2ccc(C)c(N3CCNC3=O)c2)n1,i
Cc1ccsc1CN1CCCC2(Cc3ccccc3CNC2=O)C1 (stereo not given),i
CCCNC(=O)CCSc1nc(-c2ccc3c(c2)OCO3)cc(C(F)(F)F)n1,5.01µM
Cn1cccc1C(=O)N1CCCCC1c1nc(-c2cnccn2)n[nH]1 (stereo not given),i
Cc1ccc2nc(Cl)c3cc(C(=O)NCCCN(C)Cc4ccccc4)sc3c2c1,7.94µM
COCCNc1ncc(-c2ccc(N3CCOCC3)cc2)c2c1OCC2,i
O=C1NCCOCCCN(C(=O)c2nccc3ccccc23)[C@H]2CCCC[C@@H]12,i
COCCOc1ccc2c(n1)CCN(C(=O)C1CCCC1)C2,i
O=C1[C@H]2CN(Cc3ccc(Cl)cc3)C[C@H]2C(=O)N1Cc1ccc2c(c1)OCO2,i
CC(C)Oc1ccc2c(NC(=O)CN3CCOCC3)nn(CC(F)(F)F)c2c1,i
SMILES,Pf Dd2 growth
CCCC1=Nc2cc(C(=O)NC3CCCCC3)ccc2Sc2ccc(C)cc21,10µM
Cc1nc2c(c(-c3ccc(O)cc3)n1)CN(C(=O)c1ccc(F)cc1)CCC2,i
COc1ccc(CCNC(=O)Cn2cccc2-c2nc(-c3ccc4c(c3)OCO4)no2)cc1OC,i
COCC(=O)N1CCC(c2nn(-c3ccc(OC)cc3)c(=O)[nH]2)CC1,i
CN(C)C[C@@H]1CN(Cc2ccncc2)C[C@H]1N,i
CC(C)c1nnc(NC(=O)CC[C@H]2NC(=O)c3ccccc3NC2=O)s1,i
CC1(CNC(=O)c2ccc3ccccc3n2)CCOCC1,i
CN(C)Cc1nnc(C2CCCN(C(=O)c3cnn4ccccc34)C2)n1C (stereo not given),i
Cc1oc(-c2ccc(Cl)cc2)nc1CN1C(=O)CN=C(c2ccccc2)c2cc(Cl)ccc21,i
COc1ccc(CN2C[C@@H](CO)[C@H](c3ccccn3)C2)cc1C,i
O=C1COCCN1c1cc(-c2ccccc2Oc2ccccc2)cn2cncc12,i
CN(Cc1ccccc1)C(=O)Cn1c2c(c(=O)n1Cc1ccccc1)CCN(Cc1ccccc1)C2,i
COCCOc1ccc2c(n1)CCN(C(=O)C1(c3ccc(OC)cc3)CC1)C2,7.1µM
COc1ccc(C2(C(=O)NCCc3ncc(C)n3C3CC3)CC2)cc1,2.5µM
COc1ccc(C(=O)N2CCC3(CC2)C(=O)Nc2ccccc23)cc1,i
Cc1cc2c(cc1C)NC(CC(=O)Nc1ccccc1)C(=O)N2 (stereo not given),i
Cc1ccc(Nc2nnc(-c3ccc(C)c(S(=O)(=O)N4CCN(C)CC4)c3)c3ccccc23)cc1,7.9µM
CC(=O)N1CCN(CC[C@H]2CN(C(=O)c3ccc(C(F)(F)F)cc3)CC[C@H]2CC(=O)O)CC1,i
COc1ccc(CNC[C@H]2COCc3nc4cc(F)ccc4n32)cn1,i
c1cncc(C2=NOC3(CCN(C4CCCCC4)CC3)C2)c1,i
O=C(NCc1ccccc1F)c1ccc(CSc2nc3cccnc3n2Cc2ccccc2)cc1,i
CN(C)C[C@@H]1CN(c2ncccn2)C[C@H]1NC(=O)c1cccc(Cl)c1,i
c1cncc(CN2CC[C@H](c3nnc(Cc4c[nH]c5ccccc45)o3)C2)c1,11.2µM
COc1cccc(C(=O)N2C(C(=O)NCc3ccccc3)COC23CCN(C(=O)C2CC2)CC3)c1 (stereo not given),i
CC(=O)N[C@H](C)c1onc(-c2ccc(F)cc2)c1C(=O)O,i
SMILES,Pf Dd2 growth
COc1ncccc1-c1nc(-c2c(C)noc2C)cc2c1cc(C)n2CCN(C)C,i
CCS(=O)(=O)N1CCCC(C(=O)Nc2ccccc2Oc2cccnc2)C1 (stereo not given),i
Cc1cc(C(F)(F)F)nn1CC(=O)NC1CCc2n[nH]c(=O)n2CC1 (stereo not given),i
O=C(c1cnc2c(c1)N([S+](=O)([O-])c1cccnc1)CCC2)N1CCC(c2ccccc2)CC1,i
Cc1cccc(NC(=O)c2c(NC(=O)c3cccs3)sc3c2CCC(C)C3)c1 (stereo not given),i
CC(C)(C)C1CCc2c(sc(NC(=O)c3ccncc3)c2C(=O)Nc2ccccc2Cl)C1 (stereo not given),i
O=c1c2sc3ccccc3c2n(Cc2cccc(C(F)(F)F)c2)c(=O)n1Cc1ccccc1,i
O=C(CN1CC2CC(C1)[C@H]1CCCC(=O)N1C2)NCCc1cccs1 (stereo not given in full),i
O=c1[nH]c(C2CCCN(CC3CCCCC3)C2)nn1-c1ccccc1 (stereo not given),i
O=C(Nc1ccccc1)N[C@H]1C[C@H]2C(=O)NC[C@@H](CCC(=O)N3CCCCC3)N2C1,i
O=C(Nc1ccccc1Cl)N1CCC2(CC1)Oc1ccccc1C(=O)N2Cc1ccc(F)cc1,14µM
O=C(Nc1cccc2ccccc12)O[C@@H]1CO[C@H]2[C@@H]1OC[C@@H]2n1nnnc1SC1CCCC1,i
COCc1nc(C2CCCN(C(=O)NCCC(C)C)C2)no1 (stereo not given),i
CCOC(=O)c1c(C)oc2nc(C)nc(Nc3cccc(OC)c3)c12,i
Cc1cccc2sc(N(Cc3cccnc3)C(=O)CCc3ccccc3)nc12,4µM
CCOc1ccc(-c2csc3ncnc(Nc4cccc(O)c4)c23)cc1,10µM
C[S+](=O)([O-])N1Cc2ccccc2CC2(CCCN2Cc2ccncc2)C1 (stereo not given),i
O=C(Nc1ccc(Cl)cc1Cl)c1cnn2c1CN(C(=O)c1ccccc1F)CC2,i
O=C(CN1CCCCCC1)N1C[C@@H](CO)[C@H](c2ccncc2)C1,i
COc1cc(C(=O)N2CCC(c3nc4ccccc4s3)CC2)cc(OC)c1OC,i
COc1ccc(-c2nc3nc(C)cc(Nc4cccc(C(F)(F)F)c4)n3n2)cc1,i
